In PubChem BioAssay (NCI):
This is part of a sample that, as a whole, favours compounds with a hit. Of some 83,000 tested, about 20% had one in any assay.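 Compound tested at a single concentration for 48 hours in 96-well plates; a percent growth value below 10 was scored as active.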 A number with no mark means an inactive call. Calls of active or inactive are those of the source.

system: HCT-116 colon; assay: NCI-60 one-dose screen, 48 h (100 = growth as untreated, 0 = no growth, -100 = all killed); details: 10 µM unless noted
Procedure: Growth inhibition of the HCT-116 human tumor cell line is measured as a screen for anti-cancer activity. Cells are grown in 96 well plates and exposed to the test compound for 48 hours. Compounds are tested at a single concentration, which is 10^-5 M for most compounds. The reported endpoint is percent growth (GI% or GIPRCNT), where numbers from 0 - 100% represent growth inhibition, and numbers from -100% - 0 represent cell death. For example, a value of 40 represents 60% growth inhibition. A value of 0 means no net growth occurred over the course of the experiment. A value of -40 indicates 40% of cells at the beginning of the experiment died by the end of the experiment. A value of -100 means all cells are dead at the end of the experiment.
NCI-60 Human Tumor Cell Lines Screen was performed using the standard one-dose NCI protocol, which is described in more detail at https://dtp.cancer.gov/discovery_development/nci-60/default.htm.
Compounds with GIPRCNT values below 10 were considered active. Activity score was based on GIPRCNT using the following formula: […]
Score is 0 for GIPRCNT values of 100 or above, 50 for GIPRCNT values of 0, and 100 for GIPRCNT values of -100.

| Compound | growth |
| --- | --- |
| CC(=O)CC1CCCC1c1ccc2ccccc2c1 (stereo not given) | 104% |
| C=CC(=O)N(C)[C@H]1C[C@H]2OC(C)(C1OC)n1c3ccccc3c3c4c(c5c6ccccc6n2c5c31)C(=O)NC4 (stereo not given in full) | -48.4% (active) |
| Cc1ccc(NC(=O)Nc2ccc(Nc3ncnc4sc5c(c34)CCOC5)cc2)cc1Cl | 101% |
| Cc1ccc2oc(=O)cc(-c3cc(-c4cc5ccccc5oc4=O)nc(N)c3C#N)c2c1 | 51.4% |
| N#Cc1c(-c2ccc(Cl)cc2)csc1NC(=O)Nc1cccc(C(F)(F)F)c1 | 1.8% (active) |
| COc1ccc(CCCc2c3[n+](cc4c(OC)c(OC)ccc24)CCc2cc4c(cc2-3)OCO4)cc1 | 59.2% |
| CCN(CC)Cc1cc(Nc2cc(C(F)(F)F)c(C#N)c3nc4ccccc4n23)ccc1O | 4.67% (active) |
| COc1cc2c(Oc3ccc(NC(=O)C4(C(=O)Nc5ccc(F)cc5)CC4)cc3F)ccnc2cc1OCCCN1CCOCC1 | -61.2% (active) |
| Nc1c(C(=O)c2ccccc2)sc2nc(-c3cccs3)ccc12 | 13.3% |
| CC(=O)OC(C(=O)c1ccccc1)c1ccccc1 (stereo not given) | 95.8% |
| COc1cnc2c(c1)C(=O)c1c-2n(CCCn2ccnc2)c(=O)c2cc(Cl)ccc12 | -20.7% (active) |
| Cc1ccc(NC(=O)c2ccc(CN3CCN(C)CC3)cc2)cc1Nc1nc(-c2cccnc2)cs1 | 18.1% |
| CN1CCC(COc2cnc(-c3cccc(Cn4nc(-c5cccc(C#N)c5)ccc4=O)c3)nc2)CC1 | 22.5% |
| O=CC(OC(=O)c1ccccc1)C(OC(=O)c1ccccc1)C(COC(c1ccccc1)(c1ccccc1)c1ccccc1)OC(=O)c1ccccc1 (stereo not given) | 7.51% (active) |
| C=CC(=O)Nc1cccc(Oc2nc(Nc3ccc(N4CCN(C)CC4)cc3)nc3ccsc23)c1 | -89.2% (active) |
| CCN(CCO)CCCOc1ccc2c(Nc3cc(CC(=O)Nc4cccc(F)c4)[nH]n3)ncnc2c1 | 11.1% |
| CCCCn1c(C)nc2ccc(Nc3nc(N4CCN(C)CC4)nc4nc[nH]c34)cc21 | 75.8% |
| O=C(c1c(F)ccc(NS(=O)(=O)N2CC[C@@H](F)C2)c1F)c1c[nH]c2ncc(-c3cnc(C4CC4)nc3)cc12 | 30.8% |
| CCOC(=O)C1=C(C)N=C2Sc3cccc(OC)c3N2[C@H]1c1ccccn1 | 94.9% |
| O=C(CNc1nc(-c2ccc(Cl)cc2)cs1)Nc1ccc(-c2nc3ccccc3s2)cc1 | 95.5% |

| Compound | growth |
| --- | --- |
| C[C@@H](NC(=O)c1ncnc(N)c1Cl)c1ncc(C(=O)Nc2cc(C(F)(F)F)c(Cl)cn2)s1 | 25.3% |
| CNC(=O)c1nn(C)c2c1C(C)(C)Cc1cnc(Nc3ccc(N4CCN(C)CC4)cc3)nc1-2 | 0.153% (active) |
| COc1cc(-c2nc(C(=O)NCC(=O)O)nn2-c2ccc(Cl)cc2)cc(OC)c1OC | 103% |
| O=C(Nc1ccc(Nc2ncnc3sc4c(c23)CCOC4)cc1)Nc1ccc(Cl)c(C(F)(F)F)c1 | 77.5% |
| CC/C(=C(\c1ccc(OCCN2CCCCCCC2)cc1)c1ccc(OC(=O)C2CCCCC2)cc1)c1ccc(Cl)cc1 | 87.3% |
| O=C(Nc1ccc(-c2ccnc(Nc3ccc(N4CCOCC4)cc3)n2)cc1)[C@@H]1CCCN1 | 34.1% |
| COc1cc2c(cc1OCCCCCCN1CCN(c3ncnc4ccccc34)CC1)N=CC1CCCN1C2=O (stereo not given) | 3.4% (active) |
| O=C1C=CC2(NN=C(c3ccccc3)N2c2ccccc2)c2cccc(O)c21 (stereo not given) | 18.1% |
| Nc1nc(N)c2cc(CNc3ccc(C(=O)NC(CC(=O)O)C(=O)O)cc3)ccc2n1 (stereo not given) | 22.4% |
| N#Cc1c(C(F)(F)F)cc(Nc2ccc3nc(NCCN4CCCC4)oc3c2)n2c1nc1ccccc12 | 17.9% |
| O=C1CSC(c2c(F)cccc2Cl)N1NC(=O)C(O)(c1ccccc1)c1ccccc1 (stereo not given) | 94.8% |
| CCCS(=O)(=O)Nc1ccc(F)c(C(=O)c2c[nH]c3ncc(-c4ccc(Cl)cc4)cc23)c1F | 27.3% |
| CCc1nc(C(N)=O)c(Nc2ccc(N3CCC(N4CCN(C)CC4)CC3)c(OC)c2)nc1NC1CCOCC1 | 5.33% (active) |
| CN1CCN(CC(=O)Nc2ccc(-c3nc4ccccc4s3)cc2)CC1 | 70.9% |
| CCN1CCN(Cc2ccc(-c3cc4c(N[C@H](C)c5ccccc5)ncnc4[nH]3)cc2)CC1 | 19.7% |
| CCCCCc1ccc(C)cc1OC(=O)CCl | 109% |
| O=C1CC(c2cccc(F)c2)c2c(n[nH]c2-c2ccc(Cl)cc2)N1 (stereo not given) | 74.4% |
| Cc1ccc(NC(=O)NC(=O)CSc2nc3ccccc3nc2C)cc1 | 17.1% |
| CN(C)CCOC(=O)Nc1nc2ccc(Sc3ccccc3)cc2[nH]1 | 30.9% |
| O=C(O)C1(Cc2cccc(Nc3nccs3)n2)CCC(Oc2cccc(Cl)c2F)CC1 (stereo not given) | 45% |
